# Source: PubChem BioAssay
# Activity calls are given as the source filed them. Rule as the data show it, unless noted: active = inhibition above about 80%; inactive = the rest.
# What was measured:
# [1] = viability loss with induced miR-34 in A549 – imaging, A549 dox-inducible miR-34, nuclei and caspase counts, primary screen (AID 1347080;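 active = compounds whose cell count with miR-34 switched on is under 0.7 times the count with it off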); details: A549 miR-34 inducible, Hoechst nuclei count, 48 h
# [2] = MELAS cybrid and Rieske KO viability enhancers – cell-based, MELAS cybrids, Rieske KO mouse fibroblasts, CellTiter-Glo, primary screen (AID 1508586;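 active = mean z-score across replicates of 1.96 or higher in either the MELAS or the Rieske mutant cell line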;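 also: z relative to plate mean and SD of compound and empty wells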); details: low glucose
# [3] = growth inhibition, single agent or in combination, cell-based, chromothripsis tumors, cisplatin or BGB combos (AID 1671449); details: LFS_MB_P medulloblastoma cells;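 also: cells exposed for 96 hours; 0% = vehicle DMSO and 100% = killing by high DMSO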
# [4] = growth inhibition, single agent and combos, cell-based, chromothripsis tumors, cisplatin or BGB combos (AID 1671450); details: HDN33 neuroblastoma cells, stronger effect = higher value;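 also: cells exposed to compound for four days; 0% = vehicle DMSO and 100% = cell killing by high DMSO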
# [5] = growth inhibition, single agents and combos, ICB984, cell-based, cisplatin or BGB combos, synergistic combos for chromothripsis tumors (AID 1671451; call rule not given here;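 also: cells exposed for 96 hours before readout; 0% = vehicle DMSO and 100% = killing by high DMSO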); details: ICB984 medulloblastoma cells, drug combinations, stronger effect = higher value
# [6] = growth inhibition, single agents and combos, LFS_MB_1R, cell-based, cisplatin or BGB combos, synergistic combos for chromothripsis tumors (AID 1671452); details: LFS_MB_1R medulloblastoma cells, stronger effect = higher value;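 also: cells exposed for 96 hours before readout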
# [7] = growth inhibition, single agents and combos, HTB85, cell-based, BGB or cisplatin IC20 combos, synergistic combos for chromothripsis tumors (AID 1671453); details: HTB85 osteosarcoma cells, drug combinations, stronger effect = higher value;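 also: cells exposed for 96 hours before readout; 0% = vehicle DMSO and 100% = high DMSO killing control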
# [8] = growth inhibition, single agents and combos, CRL2098, cell-based, BGB or cisplatin IC20 combos, synergistic combos for chromothripsis tumors (AID 1671454); details: CRL2098 osteosarcoma cells, drug combinations, stronger effect = higher value;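 also: cells exposed for 96 h before readout; 0% = vehicle DMSO and 100% = killing by high DMSO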
# [9] = growth inhibition, single agents and combos, HD-MB03, cell-based, BGB or cisplatin IC20 combos, synergistic combos for chromothripsis tumors (AID 1671455; in the data active = inhibition above about 83%;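 also: 0% = vehicle DMSO and 100% = high DMSO as cytotoxic control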); details: HD-MB03 medulloblastoma cells, stronger effect = higher value
# [10] = growth inhibition, single agents and combos, UWB1.289, cell-based, BGB or cisplatin combos, synergistic combos for chromothripsis tumors (AID 1671456); details: UWB1.289 ovarian carcinoma cells, stronger effect = higher value;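 also: cells exposed to compound for four days; 0% = vehicle DMSO and 100% = killing by high DMSO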
# [11] = growth inhibition, single agents and combos, LFS_MB_2R, cell-based, cisplatin combos, synergistic combos for chromothripsis tumors (AID 1671457); details: LFS_MB_2R medulloblastoma cells, stronger effect = higher value;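 also: cells exposed to compound for four days before readout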
# [12] = growth inhibition, MDA-MB-436, cell-based, BGB or cisplatin combos, synergistic combos for chromothripsis tumors (AID 1671458; call rule not given here;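 also: cells exposed for 96 hours; 0% = vehicle DMSO and 100% = killing by high DMSO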); details: MDA-MB-436 breast carcinoma growth inhibition, drug combinations, stronger effect = higher value
# [13] = UWB1.289_BRCA1 ovarian cancer growth, cell-based, BGB or cisplatin combinations (AID 1671459); details: UWB1.289 BRCA1 ovarian carcinoma, drug combinations, stronger effect = higher value
# [14] = drug combination toxicity in non-malignant astrocytes – cell-based, BGB or cisplatin IC20 combos, cytotoxicity control for chromothriptic childhood tumor combination screen (AID 1671460); details: Human astrocytes, viability inhibition, drug combinations, at 0.5 µM, stronger effect = higher value;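 also: cells exposed to compounds for 96 hours before viability readout; 0% = vehicle and 100% = killing control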
# [15] = BT084 cell growth, single and combined drugs, ICGC_MB145, cisplatin and BGB IC40 combos (AID 1671461); details: BT084 medulloblastoma cells, drug combinations, stronger effect = higher value;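 also: cells exposed to drugs for 96 hours; 0% = vehicle DMSO and 100% = high DMSO full killing control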
# [16] = RCMB18 cell growth, single agent and combined, cisplatin and BGB IC40 combos (AID 1671462); details: RCMB18 medulloblastoma cells, stronger effect = higher value;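 also: cells exposed to compound for four days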
# [17] = CRL1545 cell growth, single agent and combined, cisplatin and BGB IC20 combos (AID 1671464); details: CRL1545 osteosarcoma cells, stronger effect = higher value;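 also: cells exposed to compound for 96 hours before readout; 0% = vehicle DMSO and 100% = high DMSO killing control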
# [18] = measured here: combination with BGB IC40, at 0.05 µM
# [19] = measured here: with BGB IC20 combination, at 0.5 µM
# [20] = measured here: with cisplatin IC20 combination, at 0.5 µM
# [21] = measured here: combination with cisplatin, at 0.5 µM
# [22] = measured here: combination with cisplatin, at 5 µM
smiles,measurement,setting,value
Cc1cc(C=CC#N)cc(C)c1Nc1ccnc(Nc2ccc(C#N)cc2)n1,fold change,"[1]; stronger effect = lower value, cell number ratio, induced over uninduced",0.909 (inactive)
same,fold change,[1]; measured here: relative caspase fold change +Dox/-Dox,0.615
same,cell count,"[1]; measured here: total cells with miR-34 induction, stronger effect = lower value",5740
same,cell count,[1]; measured here: total cells without miR-34 induction,6310
same,z-score,"[2]; MELAS cybrid survival, CellTiter-Glo 48 h, stronger effect = higher value",-0.58 (inactive)
same,z-score,"[2]; Rieske KO mouse fibroblast survival, CellTiter-Glo 72 h",1.5
same,inhibition,"[3]; at 0.5 µM, stronger effect = higher value",-21.9% (inactive)
same,inhibition,"[3]; measured here: combination with BGB IC20, at 0.005 µM",-35.7%
same,inhibition,"[3]; measured here: combination with BGB IC40, at 0.005 µM",-21.8%
same,inhibition,[3]; [18],-24.8%
same,inhibition,"[3]; measured here: combination with cisplatin, at 0.5 µM, stronger effect = higher value",-44.6%
same,inhibition,"[3]; measured here: combination with cisplatin, at 5 µM, stronger effect = higher value",-38.4%
same,inhibition,"[4]; BGB combo, at 5 µM",-13%
same,inhibition,[4]; at 0.5 µM,-0.82% (inactive)
same,inhibition,"[4]; cisplatin combo, at 5 µM",4.37%
same,inhibition,[4]; [19],-15.3%
same,inhibition,[4]; [20],22.4%
same,inhibition,"[4]; single agent, at 5 µM",-11.3%
same,inhibition,"[5]; BGB IC20 combo, at 0.005 µM",-0.887%
same,inhibition,"[5]; BGB IC40 combo, at 0.005 µM",-17%
same,inhibition,"[5]; BGB IC40 combo, at 0.05 µM",-41.8%
same,inhibition,[5]; at 0.5 µM,-20.3% (inactive)
same,inhibition,"[5]; cisplatin combo, at 0.05 µM",-45.8%
same,inhibition,"[5]; cisplatin combo, at 0.5 µM",-18.9%
same,inhibition,"[5]; cisplatin combo, at 5 µM",-30.5%
same,inhibition,"[5]; measured here: 5 uM single agent, at 5 µM",-25.1%
same,inhibition,[6]; at 0.5 µM,-21.6% (inactive)
same,inhibition,[6]; [18],-25.9%
same,inhibition,[6]; [21],2.17%
same,inhibition,[6]; [22],-13.4%
same,inhibition,[7]; at 0.5 µM,-10.2% (inactive)
same,inhibition,"[7]; measured here: with BGB IC20, at 0.5 µM",-9.74%
same,inhibition,"[7]; measured here: with BGB IC20, at 5 µM",-26.3%
same,inhibition,"[7]; measured here: with cisplatin IC20, at 0.5 µM",-28.3%
same,inhibition,"[7]; measured here: with cisplatin IC20, at 5 µM",-20.2%
same,inhibition,"[7]; single agent, at 5 µM",0.45%
same,inhibition,[8]; at 0.5 µM,-49.8% (inactive)
same,inhibition,"[8]; measured here: combination with BGB at IC20, at 0.5 µM",-61.5%
same,inhibition,"[8]; measured here: combination with cisplatin at IC20, at 0.5 µM",-40%
same,inhibition,[9]; at 0.5 µM,-1.33% (inactive)
same,inhibition,"[9]; measured here: combo with BGB at IC20, at 0.5 µM",-1%
same,inhibition,"[9]; measured here: combo with cisplatin at IC20, at 0.5 µM",-1.41%
same,inhibition,[10]; at 0.5 µM,1.47% (inactive)
same,inhibition,"[10]; measured here: inhibition with BGB combination, at 0.05 µM",-12.2%
same,inhibition,"[10]; measured here: inhibition with cisplatin combination, at 0.05 µM",6.05%
same,inhibition,[11]; at 0.5 µM,-13.3% (inactive)
same,inhibition,[11]; [21],-13.5%
same,inhibition,[11]; [22],-51.8%
same,inhibition,[12]; at 0.5 µM,-19.9% (inactive)
same,inhibition,"[12]; measured here: BGB combination, at 0.5 µM",-6.06%
same,inhibition,"[12]; measured here: BGB combination, at 5 µM",-3.72%
same,inhibition,"[12]; measured here: cisplatin combination, at 0.5 µM",-45.9%
same,inhibition,"[12]; measured here: cisplatin combination, at 5 µM",-32.4%
same,inhibition,"[13]; BGB combination, concentration series, at 5 µM",96.3%
same,inhibition,[13]; at 0.5 µM,0.87% (inactive)
same,inhibition,"[13]; cisplatin combination, concentration series, at 5 µM",96.7%
same,inhibition,[14],1.39% (inactive)
same,inhibition,[14]; measured here: combo with BGB IC20,-1.88%
same,inhibition,[14]; measured here: combo with cisplatin IC20,-1.66%
same,inhibition,[15]; at 0.5 µM,-3.04% (inactive)
same,inhibition,"[15]; cisplatin combination, at 0.5 µM",-6.25%
same,inhibition,"[15]; cisplatin combination, at 5 µM",-4.4%
same,inhibition,"[15]; measured here: BGB IC40 combination 0.05 uM, at 0.05 µM",-11.4%
same,inhibition,"[15]; single agent, at 5 µM",-18.3%
same,inhibition,[16]; at 0.5 µM,-10.6% (inactive)
same,inhibition,"[16]; cisplatin combo, at 5 µM",14.8%
same,inhibition,"[16]; measured here: BGB IC40 combination, at 0.05 µM",-40.8%
same,inhibition,[16]; [21],0.155%
same,inhibition,"[16]; single agent, at 5 µM",-17.1%
same,inhibition,[17]; at 0.5 µM,-12.8% (inactive)
same,inhibition,[17]; [19],-13.1%
same,inhibition,[17]; [20],-15.2%
same,inhibition,"[17]; single agent, at 0.05 µM",1.38%
same,inhibition,"[17]; single agent, at 5 µM",-26.3%
